Test results published in PMC12350791.

Target: ACTR2 (UniProt P61160)
Assay: cross-linking mass spectrometry
Details: DSBSO, in cells or nuclear extract, not told apart

Sequence of DDX39A, O00148 (O00148 whole entry): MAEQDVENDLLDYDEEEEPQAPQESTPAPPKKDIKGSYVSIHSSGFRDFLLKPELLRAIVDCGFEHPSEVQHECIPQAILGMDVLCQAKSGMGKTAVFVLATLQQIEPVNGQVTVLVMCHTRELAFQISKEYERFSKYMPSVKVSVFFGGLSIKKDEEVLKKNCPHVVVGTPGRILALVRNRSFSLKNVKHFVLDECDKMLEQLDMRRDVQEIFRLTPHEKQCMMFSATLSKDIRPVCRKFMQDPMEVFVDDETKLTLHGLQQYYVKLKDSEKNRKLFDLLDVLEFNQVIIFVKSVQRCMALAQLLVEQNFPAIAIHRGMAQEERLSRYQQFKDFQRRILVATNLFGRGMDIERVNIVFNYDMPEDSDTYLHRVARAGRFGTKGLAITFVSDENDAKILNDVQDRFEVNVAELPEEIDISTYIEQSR
Sequence of DDX39B, Q13838 (Q13838 whole entry): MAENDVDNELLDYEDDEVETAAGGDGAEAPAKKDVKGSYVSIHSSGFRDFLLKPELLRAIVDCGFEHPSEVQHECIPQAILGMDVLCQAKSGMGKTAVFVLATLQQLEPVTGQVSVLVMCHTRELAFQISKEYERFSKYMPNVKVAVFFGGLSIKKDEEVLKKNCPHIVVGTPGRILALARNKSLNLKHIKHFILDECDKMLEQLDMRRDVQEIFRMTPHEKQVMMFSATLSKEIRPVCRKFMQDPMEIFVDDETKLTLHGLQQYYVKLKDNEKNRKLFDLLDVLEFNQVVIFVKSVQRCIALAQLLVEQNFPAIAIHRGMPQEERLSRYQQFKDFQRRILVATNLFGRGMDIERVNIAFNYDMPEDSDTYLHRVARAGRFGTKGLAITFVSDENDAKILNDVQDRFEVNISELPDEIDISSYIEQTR
Sequence of ERH, P84090 (P84090 whole entry): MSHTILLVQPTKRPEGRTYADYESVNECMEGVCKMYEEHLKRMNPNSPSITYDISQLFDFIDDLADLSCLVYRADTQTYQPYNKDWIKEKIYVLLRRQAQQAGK

Substance | cross-linked residues
ARPC1B, O15143 | K49 - K219
ARPC4, P59998 | K44 - K322
ARPC3, O15145 | K61 - K46
ACTR3, P61158 | K348 - K46

Target: CHTOP (UniProt Q9Y3Y2)
Assay: cross-linking mass spectrometry
Details: DSBSO, in cells or nuclear extract, not told apart

Sequence of CHTOP (Q9Y3Y2 whole entry): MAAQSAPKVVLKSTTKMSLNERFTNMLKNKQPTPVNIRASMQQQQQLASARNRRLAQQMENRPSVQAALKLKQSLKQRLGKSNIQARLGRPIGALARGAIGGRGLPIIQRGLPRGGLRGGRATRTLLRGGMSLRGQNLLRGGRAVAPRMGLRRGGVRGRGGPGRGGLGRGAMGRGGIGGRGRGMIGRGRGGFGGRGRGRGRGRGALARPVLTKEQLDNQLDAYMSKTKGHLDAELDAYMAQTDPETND

Substance | cross-linked residues
DDX39B, Q13838 | K188 - K226
DDX39A, O00148 | K187 - K226
ERH, P84090 | K90 - K30
